Experimental data as given in PubChem BioAssay (NCATS).
Results filed as inconclusive are left out. The call rests on the fitted dose curve; in most records, active means well fitted curve in either direction with a large enough effect (not every such curve was filed as active); inconclusive means small, poorly fitted or top-dose-only effect, or another doubt; inactive means flat fitted curve, though single readings scatter.

assay: Stat Signaling Pathway (AID 446); conditions: ME-180 SIE beta-lactamase reporter, IL-6 stimulated, 5 h; at 17.2 µM (top of the series) unless noted;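 further: ME-180 cervical cancer cells given 40 pM IL-6 alongside compound; SIE-controlled beta-lactamase reporter measured as 460/530 nm FRET emission ratio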
Outline: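 Reporter line: ME-180 cervical carcinoma, SIE-beta-lactamase. Treatment: compound with 40 pM IL-6, 5 hrs, 37 C, in low-serum OPTI-MEM with 10 mM HEPES pH 7.3. Detection: 460/530 nm fluorescence.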
On the % scale 0 is the no-effect control and ±100 the full control effect.

activity, negative = inhibition, inactive:
CCOc1ccc(/C(O)=C2/C(=O)C(=O)N(CCN(CC)CC)C2c2ccco2)cc1 (stereo unspecified) 6.33%
CN1[C@@H]2CC(OC(=O)[C@@H](CO)c3ccccc3)C[C@H]1[C@H]1O[C@H]12 (stereo partly specified) 13.4% [at 38 µM]
COc1cc(-c2cc(C(F)(F)F)n3ncc(C(=O)O)c3n2)cc(OC)c1OC 1.42%
COC(=O)c1sc(NC(C)=O)c(C(=O)OC)c1C 1.36%
COCCNc1nc2c(c(=O)n(Cc3ccc(OC)cc3)c(=O)n2C)n1C -12.3%
CCCCOc1ccc(C(=O)Nc2ccc(N3CCN(C(C)=O)CC3)cc2)cc1 -7.6%
O=C(NC[C@@H]1CCCCN1)c1cc(OCC(F)(F)F)ccc1OCC(F)(F)F 4.72%
COc1cc(C2C3C(=O)N(c4ccc(F)cc4)C(=O)C3ON2c2ccccc2)ccc1O (stereo unspecified) -1.27%
Cc1cc(CC(=O)O)c(C)cc1CC(=O)O 2.12%
CC(=O)Nc1ccccc1O 2.83%
O=C1C2ON(c3ccccc3)C(c3cccnc3)C2C(=O)N1Cc1ccccc1 (stereo unspecified) -8.95%
